Screening data (PubChem BioAssay)
Rows were chosen to be rich in hits. Some 4.3% of all compounds tested hit in one or more screens of this group.
TRPM1 prom inh: MITF TRPM1 promoter inhibition in SK-MEL-5 cells; 330,000 compounds, 0.83% hits; inhibition, % at 12.5 µM; SK-MEL-5 TRPM1 promoter luciferase, 24 h; AID 488899;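 active means mean inhibition across replicates of 60% or more, whatever share of single replicates reaches that level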
CHOP inhibitor: inhibitors of CHOP induction in ER stress response. CHO-K1 CHOP-promoter luciferase, tunicamycin-induced, 15-18 h. inhibition, % at 10 µM. 220,000 compounds, 3.8% hits;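 active means compounds that reduced the stress-induced luciferase reporter signal by more than about 70% of percent inhibition, limit read from the data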;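 further: 0% = tunicamycin plus vehicle and 100% = wells without tunicamycin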
HIF-2a inh: inhibitors of HIF-2a; 786-0 RCC cells HIF-2a reporter, luciferase luminescence, overnight; inhibition, % at 18.8 µM; 360,000 compounds, 0.72% hits;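 active means inhibition of the luminescence signal of 40% or more relative to plate controls, in a single-dose primary screen at 18.75 µM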
CF NFkB inh: inhibitors of cystic fibrosis induced NF-kB; 360,000 compounds, 0.86% hits; KKLEB NF-kB-GFP reporter, PAF-induced, GFP fluorescence overnight; inhibition, % at 5 µM;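 active means at least 50% inhibition at 5 µM, scaled per plate between neutral and stimulator controls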;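 further: PAF is a Pseudomonas aeruginosa culture filtrate used as stimulus; plate controls were PAF-stimulated DMSO wells for no effect and unstimulated DMSO wells for full effect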
Peg3 promoter: Peg3 promoter activity inhibition. HeLa PEG-Prom luciferase reporter, luminescence, overnight. inhibition, % at 20 µM. 360,000 compounds, 1.7% hits. AID 588405;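 active means inhibition of at least 50% at 20 µM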
KKLEB cytotox: CF airway cell cytotoxicity counter-screen; KKLEB CF airway cells viability, ATPlite luminescence, overnight; stronger effect = lower value; cells stimulated with P. aeruginosa culture filtrate; activity change (cytotoxicity), % at 5 µM; 360,000 compounds, 0.36% hits; AID 602141;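 active means corrected activity change at or below -50% at 5 µM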
CHOP confirm: confirmation of CHOP induction inhibitors. inhibition, % at 10 µM. AID 504437. shares compounds with CHOP inhibitor. CHO-CHOP promoter luciferase reporter, tunicamycin-induced, luminescence. 2,100 compounds, 45% hits;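 active means mean of three repeat readings of reporter signal inhibition above a set limit, cut at about 70% in these data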;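 further: 0% = tunicamycin plus vehicle and 100% = wells lacking tunicamycin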
* hit, by the source's call; · = not tested or not shown.

SMILES	TRPM1 prom inh	CHOP inhibitor	HIF-2a inh	CF NFkB inh	Peg3 promoter	KKLEB cytotox	CHOP confirm
CSCC[C@H](NC(=O)OC(C)(C)C)C(=O)N1CCC(C(=O)N[C@@H](C)C(=O)NCc2ccc(F)cc2)CC1	4	·	13	0	-9	-4	·
CCCCC(=O)Nc1sc2c(c1C(=O)OCC)CCC(C=O)=C2Cl	-2	117*	14	11	45	4	-2
CN(C)S(=O)(=O)c1cccc(NC(=O)COC(=O)c2ccc3ccccc3n2)c1	·	·	21	-26	12	16	·
CC(NC(=O)COc1ccccc1)C(c1ccccc1)N1CCN(C)CC1 (configuration not stated)	2	98*	8	8	8	4	21
Cc1nn(Cc2ccc(Cl)cc2)c(C)c1NC(=O)c1cc(-c2ccco2)on1	11	67	5	4	6	-3	·
O=C(OCC(=O)N1CCN(C(=O)c2ccco2)CC1)c1ccccc1NCCO	5	·	-14	10	-4	6	·
C#CCOCCOCCOCCNc1nc(N2CCN(C(=O)CCCCCCCCCCNC(=O)[C@H](CCC(=O)O)n3cc(CCCCCN)nn3)CC2)nc(N2CCN(C(=O)CCCCCCCCCCNC(=O)[C@@H]([C@H](C)O)n3cc(C)nn3)CC2)n1	8	·	6	-3	-14	28	·
CC[C@](C)(O)c1cc2ccccc2c(=O)o1	-11	·	1	9	-6	-8	·
Cc1oc(=O)c(NC(=O)c2cccc(Cl)c2)cc1C(=O)c1ccccc1	-41	104*	-233	15	-80	8	64
CCCCc1ccc(Nc2nc(CCC)cc(=O)[nH]2)cc1	15	107*	-16	-12	2	-2	98*
N#CC1=C(N)N2C(=C(C#N)C1c1cccc(Br)c1)Nc1ccccc12 (configuration not stated)	51	101*	3	42	40	-50*	105*
Cc1noc(C)c1NC(=O)N(C)C[C@H]1OCCCC[C@@H](C)Oc2ccc(NS(=O)(=O)c3ccccc3)cc2C(=O)N([C@H](C)CO)C[C@@H]1C	·	·	6	5	4	-7	·
C=C(C)COc1ccc(-c2[nH]ncc2Oc2ccccc2OCC)c(O)c1	-2	107*	7	5	13	-2	107*
O=C(CCN1C(=O)/C(=C\c2ccccc2)SC1=S)Nc1ccc(C(=O)O)cc1	1	·	19	18	12	0	·
Cc1cccc(N2CCN(C(=O)c3c(C)nn(Cc4ccccc4Cl)c3C)CC2)c1C	16	103*	22	11	37	-3	86*
CCOC(=O)Cc1csc(NC(=O)Cn2c(=O)oc3ccccc32)n1	-7	2	12	1	11	0	·
CCOc1ccc(OCCC(=O)OCC(=O)NCc2ccccc2)cc1	0	·	9	7	-3	3	·
CCOC(=O)C1(C)CCCN1C(=O)c1ccc2ccccc2c1 (configuration not stated)	·	·	1	13	-5	-3	·
C[C@H](NC(=O)c1nc[nH]c1C(=O)N[C@@H](Cc1ccccc1)C(=O)OC(C)(C)C)C(=O)OC(C)(C)C	1	97*	18	-8	30	0	100*
CSc1ccc(CN2CCC2(C)C(=O)NCc2ccc3c(c2)OCO3)cc1 (configuration not stated)	·	·	-5	-16	6	2	·
Cc1ccc(NC(=O)NC2CCCCCCC2)cc1C	-52	·	-206	28	-124	-6	·
Cc1cc(C(=O)NNC(=S)NC(=O)/C=C/c2ccccc2Cl)n[nH]1	18	108*	-43	-3	-6	-3	40
O=C(Nc1cccc(Cl)c1)Nc1ccnc(-c2cccnc2)n1	2	105*	-73	-107	78*	10	105*
COc1ccc(/C(=N/O)C(C)(C)NO)cc1	-18	99*	17	5	3	0	-4
